Experimental data taken from PubChem BioAssay (NCATS).
Results filed as inconclusive are left out. A call without a number means that no potency is given here. Active and inactive are the calls of the source. The call rests on the fitted dose curve; tested in HEK293 reporter line.
Potency means the concentration at half of the fitted maximal effect.

Assay: qHTS for Inhibitors of the Functional Ribonucleoprotein Complex (vRNP) of Lymphocytic Choriomeningitis Arenaviruses (LCMV): Viability assay - alamar blue signal for LCMV Primary Screen (AID 1347085); further: nearly all actives have a fitted effect of over 80% in size
Conditions: alamar blue viability counter-screen, LCMV vRNP screen cells; series mostly up to 57.5 µM
With `CC1=CC(=O)CCC1` the Potency was “inactive”. With `c1ccc2nc(-c3ccc4c(c3)OCO4)ccc2c1` the Potency was “inactive”. In the case of `CC(C)CCCC(=O)O`, the Potency is reported as “inactive”. With `CC(C)c1noc(N2CCC(COc3ccc(-c4ccc(S(C)(=O)=O)cc4)nc3)CC2)n1` the Potency was “inactive”. In the case of `CCCCCCC[C@@H](C/C=C/CCC(=O)N(C)C/C(=C/Cl)C/C(=C\C(=O)N1CC(OC)=CC1=O)OC)OC`, the Potency is reported as “inactive”. In the case of `COc1cc2c(cc1OC)C1Cc3ccc(OC)c(OC)c3C[N+]1([O-])CC2` (stereo not drawn), the Potency is reported as “inactive”. In the case of `C=C(C)[C@]12C[C@@H](C)[C@@]34O[C@](Cc5ccccc5)(O[C@@H]1[C@@H]3C=C(COC(=O)Cc1ccc(O)c(OC)c1)C[C@]1(O)C(=O)C(C)=C[C@@H]41)O2`, the Potency is reported as “inactive”. In the case of `COc1cc2c3c(c1OC)C1(C=CC(=O)C=C1)CC3N(C(C)=O)CC2` (stereo not drawn), the Potency is reported as “inactive”. For `NC(=O)Nc1ccc(Cl)c(Cl)c1`, the Potency was “inactive”. In the case of `COC(=O)c1ccccc1-n1c(C)nc2ccccc2c1=O`, the Potency is reported as “inactive”. With `O=C(CO)c1c[nH]c2ccccc12` the Potency was “inactive”. With `CCC1(CC)C(=O)NC(=O)N(c2ccccc2)C1=O` the Potency was “inactive”. With `CCCC(=O)OCCC(C)CCC=C(C)C` (stereo not drawn) the Potency was “inactive”. In the case of `CC1=CCCC(C)(C)C12CCC(C)O2` (stereo not drawn), the Potency is reported as “inactive”. In the case of `CCOC(=O)[C@H](CCc1ccccc1)N[C@@H](C)C(=O)N1CCCC1C(=O)O` (stereo partly drawn), the Potency is reported as “inactive”. In the case of `C=C1C(O)C[C@H]2C(=C)CCC3[C@H](OC(=O)[C@]3(O)CO)[C@@H]12` (stereo partly drawn), the Potency is reported as “inactive”. With `Cc1ccc(-c2ccccc2)cc1` the Potency was “inactive”. With `NC1(C(=O)N[C@@H](CCO)c2ccc(Cl)cc2)CCN(c2ncnc3[nH]ccc23)CC1` the Potency was 611 nM (active).
